Assay outcomes from PubChem.
BAZ2B inh: BAZ2B (human) inhibition. hit rate 4.4% among 360,000. AlphaScreen BAZ2B-H3K14Ac peptide displacement. Q9UIF8. Potency, µM (highest dose often 114 µM), without a hit: top-dose activity change, negative = inhibition, most hits filed as inhibitors. AID 504333; further: on the % scale 0 is the no-effect control and ±100 the full control effect; nearly all actives have a fitted effect of over 60% in size
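AlphaScreen displacement of biotin-H3(5-23)K14Ac peptide (50 nM final) from BAZ2B (50 nM final) in PBS pH 7.4, 0.01% Tween-20; complex preformed 30 min RT, then compounds (top 110 uM) 30 min RT, beads 20 min dark.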
Sfp inh: blocks B. subtilis Sfp PPTase activity; Q9F4F7; Biochemical Sfp PPTase activity, qHTS; Potency, µM, inactives show largest response in the series, negative = inhibition, hits mostly inhibitors; hit rate 3.5% among 310,000;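 further: the enzyme is Sfp with the accession as filed and its product quenches rhodamine fluorescence; 0% = enzyme reaction without inhibitor and -100% = no enzyme wells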
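After 15 min at room temperature with compound, 15 nM Sfp received 5 uM rhodamine-CoA plus 12.5 uM BHQ-2-ybbR (50 mM Hepes pH 7.6, 10 mM MgCl2). Rate came from the fluorescence difference over 30 min, ex 525/em 598 nm.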
HP1b binding inh: blocks HP1-beta chromodomain binding to methylated histone tails | AlphaScreen HP1-beta / biotin-H3K9me3 peptide binding | hit rate 0.56% among 390,000 | Potency, µM (top dose mostly 114 µM), inactives show at the highest dose activity change, negative = inhibition, hits mostly inhibitors | P83916; further: nearly all actives have a fitted effect of over 70% in size
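HP1-beta protein (50 nM final) preincubated 30 min at room temperature with biotinylated H3(1-18)K9me3 peptide (50 nM) in PBS pH 7.4, 0.01% Tween-20, then compound added for 30 min. AlphaScreen streptavidin donor/nickel chelate acceptor beads (10 ug/mL final), 30 min dark, luminescence read.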
G9a inh: inhibitors of human histone lysine methyltransferase G9a; Potency, µM (doses to about 102 µM), for the others: at the top dose activity, negative = inhibition, usual class: inhibitors; hit rate 8.8% among 350,000; AID 504332; Q96KQ7; G9a H3K9 monomethylation, AlphaScreen, 2 h; further: on the % scale 0 is the no-effect control and ±100 the full control effect; nearly all actives have a fitted effect of over 75% in size
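AlphaScreen read-out: biotin-H3K9 peptide (500 nM) methylation by 20 nM enzyme with 20 uM SAM, 2 h at room temperature after 15 min compound preincubation; anti-monomethyl H3K9 antibody plus donor/acceptor beads, 10 min dark.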
L3MBTL1 inh: blocks human L3MBTL1; Q9Y468; AlphaScreen L3MBTL1–H3K9me1 peptide binding; Potency, µM (highest dose often 57.1 µM), for the others: at the highest dose activity, negative = inhibition, actives largely listed as inhibitors; hit rate 0.66% among 230,000; AID 485360; further: on the % scale 0 is the no-effect control and ±100 the full control effect; nearly all actives have a fitted effect of over 60% in size
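Read-out is AlphaScreen signal from streptavidin donor and nickel chelate acceptor beads (10 ug/mL final each) bridging L3MBTL1 (50 nM) and biotinylated K9-monomethylated H3(1-15) peptide (75 nM), after 30 min compound exposure at room temperature.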
JMJD2A Tudor inh: inhibitors of human JMJD2A Tudor domain; hit rate 4.4% among 390,000; AlphaScreen JMJD2A-Tudor / H3K4me3 peptide binding; Potency, µM (top dose mostly 114 µM), without a hit: at the highest dose activity change, negative = inhibition, most hits filed as inhibitors; O75164; further: on the % scale 0 is the no-effect control and ±100 the full control effect; nearly all actives have a fitted effect of over 50% in size
* = called active by the depositor; ? = inconclusive; . = no result shown; [ ] = dose if it differs, or a comment. In the library only some 12% were active in any assay of this set; here they are far more common. The call rests on the fitted dose curve; in most records, active means well fitted curve in the direction sought with a large enough effect; inconclusive means small, poorly fitted or top-dose-only effect, or another doubt; inactive means no such curve, though single readings can be large; an effect the other way counts as inactive or inconclusive. Potency means the concentration at half of the fitted maximal effect.

SMILES	BAZ2B inh	Sfp inh	HP1b binding inh	G9a inh	L3MBTL1 inh	JMJD2A Tudor inh
O=C(NNC(=O)c1ccccc1[N+](=O)[O-])c1ccccc1[N+](=O)[O-]	0%	-61%	-2%	10µM*	25%	-19%
CC(C)CCn1c(=O)c2ccccc2n2c(=S)[nH]nc12	45µM*	56µM*	71µM*	1.4µM*	.	3.5µM*
COc1cc(C2C(C(C)=O)=C(O)C(=O)N2CCc2c[nH]c3ccccc23)ccc1O (stereo not drawn)	?	-5%	-8%	50µM*	3%	100µM*
Cc1cc(C)cc(-n2ccnc2SCC(=O)Nc2ccccc2F)c1	28µM*	.	?	14µM*	.	?
Oc1ccccc1/C=N/n1c(COc2ccccc2)n[nH]c1=S	-35%	?	?	2.5µM*	.	79µM*
COc1ccc(N2CCN(CC(O)COc3ccc4c(c3)CCC4)CC2)cc1 (stereo not drawn)	35µM*	-11%	?	?	.	56µM*
Cc1cc(O)c(C(c2ccccc2Cl)N2CCN(c3ccccc3)CC2)c(=O)n1Cc1ccco1 (stereo not drawn)	-26%	.	22%[57 µM]	?	.	?
CS(=O)(=O)N1N=C(c2ccco2)CC1c1ccc(Cl)cc1 (stereo not drawn)	-6%	-5%	6%	50µM*	10%	-17%
COc1cccc(C(=O)Nc2nc(-c3nnn(-c4cccc(Cl)c4C)c3C)ns2)c1	-2%	.	13%	-1%[59 µM]	.	-26%
CCN(c1ccccc1)S(=O)(=O)c1ccc(NC(=O)c2cc(=O)c3ccc(C)c(C)c3o2)cc1	-37%	.	0%	-5%[59 µM]	.	-17%
Cc1ccc(Nc2nc(N3CCOCC3)nc(N3CCOCC3)n2)cc1	2%	5%	20%	.	-1%	-14%
C/C(=C\C[Si](C)(C)C)CCC=O	.	63µM*	.	.	.	.
CN1CCC(=NNC(=O)C(=O)Nc2ccc(F)cc2)CC1	-17%	6%	47%	?	10%	-3%[11.4 µM]
Cc1c(C(=O)NCc2ccccc2Cl)sc2nc[nH]c(=O)c12	3%	.	24%[57 µM]	0%[59 µM]	.	-2%
O=C(C[n+]1ccccc1)N/N=C/c1ccc(Cl)cc1	50µM*	.	25%	-1%[12.7 µM]	-23%	?
COC(=O)C1=CN(c2cccc(C)c2)C=C(C(=O)OC)C1c1cc(OC)c(O)c([N+](=O)[O-])c1	28µM*	-17%	?	13µM*	-30%	45µM*
N#CCOc1ccc2oc(-c3ccco3)cc(=O)c2c1	1%	13%	.	-42%	.	.
Cc1cc(C)cc(N2C(=O)C=CC2=O)c1	.	.	13µM*	.	.	20µM*
O=C(COc1ccccc1)NC1CCSc2ccccc21 (stereo not drawn)	-5%	.	29%	6.3µM*	-8%	-5%
CSc1nc(NS(=O)(=O)c2cc(Br)ccc2Br)cc(=O)[nH]1	-5%	11%	-16%	56µM*	.	-21%
CN1C(=O)CC(=O)N(C)c2cc(S(=O)(=O)N(C)Cc3ccccc3)ccc21	-5%	89µM*	?	?	.	-28%
CCOc1ccccc1/C=N/n1c(C)nc2ccccc2c1=O	2%	7%	17%	-11%[2.33 µM]	.	-8%
CCOc1ccc(Nc2oc(-c3ccc(COc4ccc(C)cc4)o3)nc2C#N)cc1	?	.	4%	-25%[59 µM]	.	-24%
O=S(=O)(Nc1c(Br)cc(Br)c2cccnc12)C1CCCCC1	.	.	38%	.	.	12%
S=c1[nH]nc(-c2ccncc2)n1/N=C/c1cn(-c2ccccc2)nc1-c1ccccc1	21%	14%	65%	?	-7%	-18%
SMILES	BAZ2B inh	Sfp inh	HP1b binding inh	G9a inh	L3MBTL1 inh	JMJD2A Tudor inh
Oc1c(C(c2cccc(Cl)c2)N2CCOCC2)sc2nc(-c3ccco3)nn12 (stereo not drawn)	-12%	.	30%	-26%[59 µM]	.	-8%
COc1ccc(OC)c(NC(=O)CCc2c(C)nc3c(c(C)nn3C(C)(C)C)c2C)c1	-27%	.	16%	-3%[59 µM]	.	-26%
CC(C)(C)C(=O)Nc1sc2c(c1C#N)CCC2	1%	6%	-8%	11%	?	-14%
Cc1n[nH]c(=S)n1/N=C/c1ccc(-c2ccc(Cl)cc2)o1	.	.	44%	.	.	-9%
Cc1cc(C(=O)Nc2nnc(C3CCCCC3)s2)no1	-6%	-10%	36%	-22%[59 µM]	.	-14%
COc1ccc(-c2nnc(SCC(=O)NCc3ccccc3)nc2-c2ccc(OC)c(OC)c2)cc1OC	?	.	11%	?	.	-30%
Cc1ccc(C)c(Cn2c3ccccc3c3cnn(CC(=O)NC4CCC(C)CC4)c(=O)c32)c1 (stereo not drawn)	-12%	.	-7%	-14%[59 µM]	.	-25%
CC1(C)NC(=O)N(CC(=O)OCC(=O)NC(=O)c2ccccc2)C1=O	10%	.	18%	40µM*	0%	-8%
Cc1ccccc1CNC(=O)c1ccc(Cn2c(SCc3ccccc3)nc3cccnc32)cc1	-27%	.	21%	-27%[59 µM]	.	-17%
CN(C)CCNC(=O)c1ccc(Sc2ccc(Br)cc2)c([N+](=O)[O-])c1	-22%	-6%	-14%	35µM*	.	?
CCOc1ccc(C(=O)Nc2cccc(C(=O)O)c2)cc1Cl	-9%	8%	12%	-31%	2%	-3%
CCCCCC1NC(=O)NC1CCCCCC(=O)O (stereo not drawn)	1%	8%	41%	1%[12.7 µM]	-2%[11.4 µM]	-10%
C/C=C1/C(=O)C[C@@H]2[C@H]3CCC4=CC(=O)CC[C@]4(C)[C@@H]3CC[C@]12C	.	8%	.	38%[59 µM]	.	.
Cc1nc(SCC(=O)Nc2cc(Cl)ccc2[N+](=O)[O-])nc(C)c1C	40µM*	-13%	?	?	-21%	?
O=C(O)c1cccnc1SCc1cccc(Cl)c1	-3%	16%	13%	5%	.	-7%
O=C(Nc1nnc(-c2ccc(F)cc2)o1)c1ccco1	50µM*	10%	47%	27%[12.7 µM]	.	79µM*
O=C(O)c1ccc(CSc2nc3ccc(NC(=O)c4ccccc4C(=O)O)cc3s2)cc1	?	-9%	73%	45µM*	-6%	-33%
COC(=O)C1=C(C)Nc2[nH]c(=S)[nH]c(=O)c2C1c1ccc(OC)cc1 (stereo not drawn)	?	40µM*	14%	8.9µM*	5%	?
C#CCOCCOCCOCCNc1nc(N2CCN(C(=O)C([C@@H](C)O)n3cc([C@@H](N)CCCCN)nn3)CC2)nc(N2CCN(C(=O)[C@H](CCCCN)n3cc([C@@H](N)[C@H](C)CC)nn3)CC2)n1 (stereo partly drawn)	.	.	88%	.	-6%	?
CCOC(=O)c1ccccc1N/C=C/C(=O)c1cccs1	18%	-16%	85%	32µM*	2%	16%
